From PubChem BioAssay (NCATS) come the findings set out here.

The structures appear in SMILES notation. Inconclusive results are not listed. Values without a mark were called inactive. The source made the active and inactive calls. Calls follow the shape of the dose curve; as a rule, active = well fitted cell-killing curve with a large enough effect; inconclusive = small, poorly fitted or top-dose-only effect, or effect the other way; inactive = flat fitted curve, though single readings scatter.
% is scaled to controls: 0 for no effect and ±100 for the full control effect; potency is read from the fitted curve at half-maximal effect.

For this test, the system named is HeLa. Put plainly: Primary qHTS to identify gynecologic anti-cancer compounds using libraries of approved drugs and bioactive compounds (AID 1345084). Also: nearly all actives have a fitted effect of over 55% in size. To be noted: Gynecologic cancer cell panel viability, ATPlite luminescence, 48 h; series mostly up to 57.5 µM; activity change, negative = cytotoxicity: at the top concentration. An excerpt:
National Center for Advancing Translational Sciences [NCATS] Assay Overview: Chemotherapeutic drug responses vary from cancer to cancer and from patient to patient. These variations could be caused by a number of factors including patient genomic background, tumor mutations, tumor heterogeneity, and aspects of drug treatment. Chemotherapeutic drug resistance is also a common issue and can lead to ineffective treatment and patient death. Here we have profiled the cell killing effects of thousands of compounds to characterize the responses in three gynecological cancers, identify cancer-selective compounds, and understand the diversity of responses to these compounds from pan-cancer suppressors to single cell line selective compounds. In this assay, we screened a 7,914 compound drug library that included approved drug and bioactive compounds in six ovarian, three cervical, and […] placental cancer cell lines using the ATPlite assay for cell viability. […] The cervical cancer cell lines included HeLa, Ca Ski, and C-33 A. The placental cancer cell lines included JEG-3. HEK 293T cells were used as the control cell line to determine the selectivity index. ATPlite is a luminescence based assay reliant on the conversion of a luciferase substrate to light in the presence of ATP. As a cytotoxic compound will suppress growth and decrease the number of cells, the concentration of ATP will decrease, and less light signal will be detected in the well.
Assay Protocol Summary: 1,000 cells in 4 uL of media were dispensed into white, solid bottom 1536-well plates using a Multidrop Combi (Thermo Scientific). The Assay plates were incubated for 16 hours at 37 C with 5% CO2 in assay plates, followed by the addition of 23 nL of DMSO or drug dissolved in DMSO. Each compound was assayed in five concentrations (0.092, 0.46, 2.3, 11.5, and 57.5 uM), using the automated Wako 1536 Pin Tool workstation and incubated at 37 C with 5% CO2 48 hours. 4 uL of ATPlite, the ATP monitoring reagent, was then added to the each well of the assay plates using the Multidrop Combi reagent dispenser followed by incubation for 15 minutes at room temperature. The resulting luminescence was measured using the ViewLux plate reader.
In general terms: In qHTS, concentration-response curves come from the screen itself.
As for `Cc1ccccc1C1=CCN(C)CC1`, the “activity change, negative = cytotoxicity” value was -7.37%.

With `Cc1c(N[C@@H](c2nnc(-c3ccc(C#N)cc3)o2)[C@H](C)O)ccc(C#N)c1Cl`, the “activity change, negative = cytotoxicity” value is 6.67%.

Turning to `O=S(=O)(c1ccccc1F)N1CCOc2c(N3CCNCC3)cccc21`, the “activity change, negative = cytotoxicity” value was 2.89%.

On to `COC1C=CC23c4cc5c(cc4COC2(O)CN(C)C3C1)OCO5` (stereo not given), for which the “activity change, negative = cytotoxicity” value is 4.08% [at 38.5 µM].

On to `CC[C@H]1C2CC3[C@@H]4N(C)c5ccccc5[C@]45C[C@@H]([C@H]2[C@H]5O)N3[C@@H]1O`, for which the “activity change, negative = cytotoxicity” value was -1.38% [at 38.5 µM].

As to `CC1CCCC(O)CC(=O)Cc2cc(O)cc(O)c2C(=O)O1` (stereo not given), the “activity change, negative = cytotoxicity” value is -25.4% [at 38.5 µM].

Take `COC(=O)C12C(=O)C(C)(O)C(=O)C1(C)C(C)=CC1C3(C=O)CCC(OC(C)=O)C(C)(C)C3CCC12C` (stereo not given): the “activity change, negative = cytotoxicity” value is -22.6% [at 25.3 µM].

For `COC(=O)[C@]12CCCC(C)(C)C1CCc1cc(C(C)C)c(O)c(O)c12` (stereo not given in full), the “activity change, negative = cytotoxicity” value is -1.37% [at 38.5 µM].

As to `OC(CNc1ccccc1)Cn1c2ccc(Br)cc2c2cc(Br)ccc21` (stereo not given), the “activity change, negative = cytotoxicity” value is -0.847%.

Take `CC(=O)N1N=C(c2ccc(N)cc2)c2cc3c(cc2C[C@H]1C)OCO3`: the “activity change, negative = cytotoxicity” value was 0.385%.

`Cc1cccc(NC(=O)NC2N=C(c3ccccc3)c3ccccc3N(CC(=O)c3ccccc3C)C2=O)c1` (stereo not given): the “activity change, negative = cytotoxicity” value was 4%.

For `CN(C(=O)C(c1ccccc1)c1ccccc1)[C@H](CN1CC[C@H](O)C1)c1ccccc1`, the “activity change, negative = cytotoxicity” value was 1.69%.

`O=C(OC[C@H]1O[C@@H](Oc2ccc(O)cc2CO)[C@H](O)[C@@H](O)[C@@H]1O)c1ccccc1`: the “activity change, negative = cytotoxicity” value was 8.65% [at 25.3 µM].

For the compound `CN1C(=O)[C@@H](Cc2c[nH]c3ccccc23)N=C(c2ccccc2F)c2ccccc21`, the “activity change, negative = cytotoxicity” value was -0.0192%.

As for `COc1ccc2[nH]c(-c3ccccc3)c(CCN(C)C)c2c1`, the “activity change, negative = cytotoxicity” value was -0.216%.

`CN1CN(c2ccccc2)C2(CCN(CCCC(=O)c3ccc(F)cc3)CC2)C1=O`: the “activity change, negative = cytotoxicity” value is -1.2%.

Regarding `C[C@@H]1CN(Cc2ccc(F)cc2)CCN1C(=O)COc1ccc(Cl)cc1NC(N)=O`, the “activity change, negative = cytotoxicity” value was -20.1%.

On to `Cc1ccc(Cn2nc(C(=O)N[C@@H]3C(C)(C)[C@@H]4CC[C@@]3(C)C4)cc2-c2ccc(Cl)c(C)c2)cc1`, for which the “activity change, negative = cytotoxicity” value was -0.091%.

On to `CCCCCn1cc(C(=O)C2C(C)(C)C2(C)C)c2ccccc21`, for which the “activity change, negative = cytotoxicity” value was 5.67%.

Regarding `N#CC(O[C@@H]1O[C@H](CO)[C@@H](O)[C@H](O)[C@H]1O)c1ccccc1` (stereo not given in full), the “activity change, negative = cytotoxicity” value was 9.26%.

For the compound `CO[C@H]1[C@@H](O)[C@@H](C)O[C@@H](O[C@@H]2C=C3C(OC(C)=O)CC4(O)C(CC[C@]5(C)[C@@H](C6=CC(=O)OC6)CC[C@]45O)[C@@]3(C)CC2)[C@@H]1O` (stereo not given in full), the Potency was 501 nM (active).

For the compound `CC[C@H]1C[C@@H]2CC[C@@H](O2)[C@@H](C)C(=O)O[C@H](CC)C[C@H]2CC[C@H](O2)[C@H](C)C(=O)O[C@@H](C)C[C@@H]2CC[C@@H](O2)[C@@H](C)C(=O)O[C@H](CC)C[C@H]2CC[C@H](O2)[C@H](C)C(=O)O1`, the Potency is 562 nM (active).

As for `C/C=C(\C)C(=O)OC1CC2C(CC=C3CC(OC4CC(OC)C(OC5CC(OC)C(OC6CC(OC)C(OC7CC(OC)C(O)C(C)O7)C(C)O6)C(C)O5)C(C)O4)CCC32C)C2(O)CCC(C(C)=O)C12C` (stereo not given), the activity change, negative = cytotoxicity is 9.98% [at 11.6 µM].

In the case of `O=C1N[C@@H](Cc2ccccc2)CN2CCCC[C@@H]12`, the “activity change, negative = cytotoxicity” value was -2.45%.

On to `CC(=O)O[C@H]1CC[C@H]2[C@@H]3CC[C@H]4CC(=O)C=C(C)[C@]4(C)[C@H]3CC[C@]12C`, for which the “activity change, negative = cytotoxicity” value is 7.42%.

Take `CCc1nn(C)c(C(=O)NCc2ccc(Oc3ccc(C)cc3)cc2)c1Cl`: the “activity change, negative = cytotoxicity” value was -18.6%.

Turning to `CC1=CC2/C=C(\C)CCC(O)C(O)/C=C/C(=O)OC23C(=O)NC(CC(C)C)C3C1C` (stereo not given), the “activity change, negative = cytotoxicity” value was -2.44% [at 25.3 µM].

Regarding `COc1ccsc1CNCC[C@@]1(c2ccccn2)CCOC2(CCCC2)C1`, the “activity change, negative = cytotoxicity” value is -0.776%.

Consider `C[C@]12CC[C@H]3[C@@H](CCC4=C/C(=N/OCC(=O)O)CC[C@@]43C)[C@@H]1CC[C@@H]2O`, for which the “activity change, negative = cytotoxicity” value is -1.38%.

For `CCC1NC(=O)C2C(Cl)C(Cl)CN2C(=O)C(CC)NC(=O)CC(c2ccccc2)NC(=O)C(CO)NC1=O` (stereo not given), the “activity change, negative = cytotoxicity” value is 4.07% [at 25.3 µM].

Take `CCCCCn1cc(C(=O)Cc2ccccc2OC)c2ccccc21`: the “activity change, negative = cytotoxicity” value was -1.85%.

For `O=C(N[C@H]1CN2CCC1CC2)c1cc2cccc(Cl)c2s1`, the “activity change, negative = cytotoxicity” value was 4.61%.

For `CC(=O)O[C@H]1C[C@]2(O)[C@@H]3CC[C@@H]4C[C@@H](O)CC[C@]4(C)[C@H]3CC[C@]2(C)[C@H]1c1ccc(=O)oc1`, the Potency was 316 nM (active).

For the compound `C[C@]12CC[C@H](O)C[C@@]1(O)CC[C@@H]1[C@@H]2CC[C@]2(C)[C@@H](c3ccc(=O)oc3)CC[C@]12O`, the “activity change, negative = cytotoxicity” value is -1.17%.

With `C=C1C(=O)CC2OC2(C)CC2OC(=O)C(=C)C2C(O)C1OC(=O)/C(C)=C\C` (stereo not given), the “activity change, negative = cytotoxicity” value is 4.72% [at 38.5 µM].

In the case of `CC1CCCC(O)CCC/C=C/c2cc(O)cc(O)c2C(=O)O1` (stereo not given), the “activity change, negative = cytotoxicity” value was -2.11% [at 38.5 µM].

Consider `CCC1=CC2CN3CCc4c([nH]c5ccccc45)[C@@](C(=O)OC)(C2)[C@@H]13`, for which the “activity change, negative = cytotoxicity” value is 0% [at 38.5 µM].

On to `CC(=O)OC[C@]12C[C@H](O)C(C)=C[C@H]1O[C@@H]1[C@H](O)[C@@H](OC(C)=O)[C@@]2(C)[C@]12CO2`, for which the Potency was 178 nM (active).

For `C[C@@H]1O[C@@H](O[C@H]2CC[C@@]3(C)C(CC[C@@H]4C3CC[C@]3(C)[C@@H](C5=CC(=O)OC5)CC[C@]43O)C2)[C@H](O)[C@H](O)[C@H]1O` (stereo not given in full), the Potency was 2000 nM (active).

In the case of `CN1C(=O)[C@]23CC4C(C)(C)[C@@]5(C[C@@]41CN2CC[C@@]3(C)O)C(=O)Nc1c5ccc2c1OC=CC(C)(C)O2` (stereo not given in full), the “activity change, negative = cytotoxicity” value was -17.9% [at 25.3 µM].
